In the supplement of paper PMC10849652:
About 7,900 targets were measured; listed, in parts, are those with a hit and a random draw of the rest. About 0.6% of all pairs of compound and target were hits.

Compound: c1cn2cc(-c3ccc4cn[nH]c4c3)nc(Nc3ccc(N4CCOCC4)cc3)c2n1 [entospletinib]
Experiment: log2 fold change, soluble protein after heating vs DMSO (PISA); higher = thermal stabilisation; K562 cells, 10 uM, 30 min; active = over 0.2 and 3.5 SD of the protein, either way, in both replicates (recomputed)
Outline: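 K562 cells at 2×10^6 cells/mL were treated for 30 min with 10 μM compound, and aliquots were heated for 3 min over 48°C-58°C before pooling. Extraction used PBS with 0.5% NP-40 at 4°C, and soluble protein was the supernatant after 21,000xg for 90 min, measured by TMTpro 16plex LC-MS/MS with channel sums equalised. Thermal stability values, relative to control samples and from duplicates, are log2 fold changes.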

UniProt Q9HCG7, sequence (Q9HCG7 whole entry, looked up): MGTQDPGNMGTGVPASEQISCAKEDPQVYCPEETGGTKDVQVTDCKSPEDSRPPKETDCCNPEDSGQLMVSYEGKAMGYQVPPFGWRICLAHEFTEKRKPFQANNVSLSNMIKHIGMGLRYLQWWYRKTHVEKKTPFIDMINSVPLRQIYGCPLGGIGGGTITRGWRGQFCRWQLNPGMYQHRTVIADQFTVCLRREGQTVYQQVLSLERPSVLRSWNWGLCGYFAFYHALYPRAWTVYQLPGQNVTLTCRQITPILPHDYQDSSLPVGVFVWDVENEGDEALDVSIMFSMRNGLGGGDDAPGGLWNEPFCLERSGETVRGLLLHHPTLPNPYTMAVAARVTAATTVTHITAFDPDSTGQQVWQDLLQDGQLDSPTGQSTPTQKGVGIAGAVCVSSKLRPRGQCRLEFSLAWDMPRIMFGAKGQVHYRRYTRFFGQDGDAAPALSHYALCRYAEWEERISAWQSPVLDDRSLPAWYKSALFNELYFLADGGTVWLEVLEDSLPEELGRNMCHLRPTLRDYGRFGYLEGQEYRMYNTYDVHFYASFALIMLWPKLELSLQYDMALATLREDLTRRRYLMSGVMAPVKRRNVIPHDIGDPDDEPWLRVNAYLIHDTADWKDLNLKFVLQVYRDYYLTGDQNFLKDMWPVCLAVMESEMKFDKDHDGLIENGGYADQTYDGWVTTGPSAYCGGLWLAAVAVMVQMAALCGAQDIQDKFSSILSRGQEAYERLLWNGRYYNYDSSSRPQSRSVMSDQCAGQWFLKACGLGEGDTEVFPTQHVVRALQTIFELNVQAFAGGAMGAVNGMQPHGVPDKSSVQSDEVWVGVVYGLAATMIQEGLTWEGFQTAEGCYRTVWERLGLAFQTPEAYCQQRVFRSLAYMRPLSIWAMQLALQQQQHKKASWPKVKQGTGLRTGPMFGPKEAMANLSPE
UniProt P23327, sequence (P23327 whole entry, looked up): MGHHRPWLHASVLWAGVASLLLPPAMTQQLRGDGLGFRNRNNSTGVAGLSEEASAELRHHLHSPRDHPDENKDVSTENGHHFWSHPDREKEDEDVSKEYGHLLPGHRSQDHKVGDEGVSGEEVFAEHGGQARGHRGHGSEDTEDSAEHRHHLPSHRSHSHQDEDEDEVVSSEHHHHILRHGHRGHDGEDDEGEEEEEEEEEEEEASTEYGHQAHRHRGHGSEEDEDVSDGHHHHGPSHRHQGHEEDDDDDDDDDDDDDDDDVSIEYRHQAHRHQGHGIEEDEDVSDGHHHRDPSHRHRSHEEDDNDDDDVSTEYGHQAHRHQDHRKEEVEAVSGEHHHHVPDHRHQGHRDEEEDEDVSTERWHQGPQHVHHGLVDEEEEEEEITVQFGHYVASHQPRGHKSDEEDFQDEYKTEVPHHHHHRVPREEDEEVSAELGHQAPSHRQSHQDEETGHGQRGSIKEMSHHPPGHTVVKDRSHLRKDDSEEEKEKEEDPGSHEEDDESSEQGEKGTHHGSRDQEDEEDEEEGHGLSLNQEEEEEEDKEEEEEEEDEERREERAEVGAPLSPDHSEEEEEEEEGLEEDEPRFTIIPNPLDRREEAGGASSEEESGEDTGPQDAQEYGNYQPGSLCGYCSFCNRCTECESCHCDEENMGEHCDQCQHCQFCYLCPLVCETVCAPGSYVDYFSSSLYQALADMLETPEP
UniProt Q92769, sequence (Q92769 whole entry, looked up): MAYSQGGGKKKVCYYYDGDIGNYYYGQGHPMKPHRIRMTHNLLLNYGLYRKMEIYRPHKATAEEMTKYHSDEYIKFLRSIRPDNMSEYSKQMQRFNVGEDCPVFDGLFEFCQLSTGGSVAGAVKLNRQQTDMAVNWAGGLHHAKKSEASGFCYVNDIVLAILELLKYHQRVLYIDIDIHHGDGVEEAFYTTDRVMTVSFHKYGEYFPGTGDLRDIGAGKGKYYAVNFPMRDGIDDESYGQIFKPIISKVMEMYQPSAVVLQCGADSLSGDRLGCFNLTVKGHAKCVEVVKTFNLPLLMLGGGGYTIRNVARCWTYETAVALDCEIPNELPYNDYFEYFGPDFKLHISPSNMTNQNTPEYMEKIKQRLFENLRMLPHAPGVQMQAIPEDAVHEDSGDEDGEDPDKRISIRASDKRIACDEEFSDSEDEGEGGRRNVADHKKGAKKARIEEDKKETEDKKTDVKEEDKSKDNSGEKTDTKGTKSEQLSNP
UniProt P37268, sequence (P37268 whole entry, looked up): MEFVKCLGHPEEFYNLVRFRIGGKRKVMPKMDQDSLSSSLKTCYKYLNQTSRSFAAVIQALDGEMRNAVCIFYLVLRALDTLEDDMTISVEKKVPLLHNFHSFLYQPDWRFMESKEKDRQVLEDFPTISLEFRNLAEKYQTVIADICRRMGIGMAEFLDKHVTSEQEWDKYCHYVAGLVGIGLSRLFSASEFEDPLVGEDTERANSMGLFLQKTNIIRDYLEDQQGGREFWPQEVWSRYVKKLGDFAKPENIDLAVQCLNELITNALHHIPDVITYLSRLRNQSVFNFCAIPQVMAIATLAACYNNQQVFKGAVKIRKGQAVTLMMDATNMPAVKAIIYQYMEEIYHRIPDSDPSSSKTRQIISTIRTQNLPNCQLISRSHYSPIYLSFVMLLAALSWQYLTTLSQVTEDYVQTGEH
UniProt Q10472, sequence (Q10472 whole entry, looked up): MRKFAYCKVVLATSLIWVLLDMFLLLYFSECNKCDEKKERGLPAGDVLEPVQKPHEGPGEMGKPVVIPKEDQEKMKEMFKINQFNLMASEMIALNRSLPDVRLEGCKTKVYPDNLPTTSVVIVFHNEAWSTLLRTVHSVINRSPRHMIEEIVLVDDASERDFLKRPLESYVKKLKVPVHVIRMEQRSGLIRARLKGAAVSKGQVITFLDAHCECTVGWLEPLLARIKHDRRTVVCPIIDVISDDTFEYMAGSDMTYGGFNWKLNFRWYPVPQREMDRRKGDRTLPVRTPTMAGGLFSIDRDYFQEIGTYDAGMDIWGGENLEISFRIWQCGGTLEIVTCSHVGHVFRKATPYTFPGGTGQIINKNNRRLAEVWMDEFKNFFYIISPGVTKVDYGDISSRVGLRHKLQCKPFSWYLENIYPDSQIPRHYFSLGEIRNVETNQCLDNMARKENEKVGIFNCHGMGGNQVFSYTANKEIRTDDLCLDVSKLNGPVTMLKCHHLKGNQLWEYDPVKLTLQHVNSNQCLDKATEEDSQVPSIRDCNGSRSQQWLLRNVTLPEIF
UniProt P15586, sequence (P15586 whole entry, looked up): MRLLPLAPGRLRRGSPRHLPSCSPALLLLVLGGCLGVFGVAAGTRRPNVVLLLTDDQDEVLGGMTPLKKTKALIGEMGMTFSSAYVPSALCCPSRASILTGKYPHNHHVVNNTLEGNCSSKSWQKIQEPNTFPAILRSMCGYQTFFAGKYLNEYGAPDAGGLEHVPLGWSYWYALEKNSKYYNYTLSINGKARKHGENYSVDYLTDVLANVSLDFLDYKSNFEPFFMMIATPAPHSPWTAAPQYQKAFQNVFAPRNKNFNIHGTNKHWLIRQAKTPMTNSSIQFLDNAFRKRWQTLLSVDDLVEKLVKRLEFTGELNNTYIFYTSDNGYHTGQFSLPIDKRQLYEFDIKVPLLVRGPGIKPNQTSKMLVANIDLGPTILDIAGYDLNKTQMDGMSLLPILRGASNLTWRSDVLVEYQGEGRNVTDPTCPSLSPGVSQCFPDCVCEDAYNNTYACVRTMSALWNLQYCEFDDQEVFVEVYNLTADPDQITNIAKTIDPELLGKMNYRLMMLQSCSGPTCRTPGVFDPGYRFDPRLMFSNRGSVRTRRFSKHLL
UniProt P15260, sequence (P15260 whole entry, looked up): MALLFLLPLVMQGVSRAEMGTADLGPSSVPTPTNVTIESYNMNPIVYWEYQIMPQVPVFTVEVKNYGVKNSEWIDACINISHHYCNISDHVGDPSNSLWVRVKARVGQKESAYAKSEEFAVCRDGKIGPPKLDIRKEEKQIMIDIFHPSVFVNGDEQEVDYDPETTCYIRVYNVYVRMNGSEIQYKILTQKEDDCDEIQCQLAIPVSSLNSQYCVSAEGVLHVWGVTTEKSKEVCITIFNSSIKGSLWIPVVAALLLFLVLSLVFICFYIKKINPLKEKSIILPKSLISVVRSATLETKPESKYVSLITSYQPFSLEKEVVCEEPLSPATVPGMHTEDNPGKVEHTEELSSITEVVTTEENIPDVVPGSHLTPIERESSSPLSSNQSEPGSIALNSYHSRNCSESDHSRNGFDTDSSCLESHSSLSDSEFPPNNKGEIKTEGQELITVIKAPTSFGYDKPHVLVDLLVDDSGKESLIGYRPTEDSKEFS
UniProt P22830, sequence (P22830 whole entry, looked up): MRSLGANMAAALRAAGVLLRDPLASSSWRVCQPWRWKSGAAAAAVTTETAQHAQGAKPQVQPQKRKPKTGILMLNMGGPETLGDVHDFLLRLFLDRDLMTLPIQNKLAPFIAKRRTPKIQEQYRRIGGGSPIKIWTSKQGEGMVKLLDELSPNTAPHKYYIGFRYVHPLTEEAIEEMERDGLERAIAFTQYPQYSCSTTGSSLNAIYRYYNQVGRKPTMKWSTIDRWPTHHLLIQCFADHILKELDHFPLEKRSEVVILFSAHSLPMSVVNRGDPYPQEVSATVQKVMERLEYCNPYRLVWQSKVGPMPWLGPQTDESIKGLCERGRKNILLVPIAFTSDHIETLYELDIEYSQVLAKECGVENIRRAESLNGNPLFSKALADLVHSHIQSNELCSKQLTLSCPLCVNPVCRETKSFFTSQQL
UniProt Q92947, sequence (Q92947 whole entry, looked up): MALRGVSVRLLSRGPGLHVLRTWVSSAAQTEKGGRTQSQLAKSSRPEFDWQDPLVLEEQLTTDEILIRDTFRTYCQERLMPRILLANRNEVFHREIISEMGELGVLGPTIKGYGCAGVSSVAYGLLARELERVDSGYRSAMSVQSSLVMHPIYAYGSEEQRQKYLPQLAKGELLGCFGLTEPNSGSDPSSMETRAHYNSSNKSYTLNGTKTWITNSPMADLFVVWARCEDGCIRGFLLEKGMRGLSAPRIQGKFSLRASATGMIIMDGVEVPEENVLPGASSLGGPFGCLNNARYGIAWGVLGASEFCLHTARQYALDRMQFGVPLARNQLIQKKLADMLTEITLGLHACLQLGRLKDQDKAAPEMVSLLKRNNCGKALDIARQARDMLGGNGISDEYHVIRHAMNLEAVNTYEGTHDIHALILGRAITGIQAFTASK

log2 fold change, inactive:
GALNT1 (UniProt Q10472) 0.01
HDAC2 (UniProt Q92769) 0
GID4 (UniProt Q8IVV7) -0.021
GHDC (UniProt Q8N2G8) 0.038
IFNGR1 (UniProt P15260) -0.019
GBE1 (UniProt Q04446) 0.039
FCHO1 (UniProt O14526) -0.059
FMR1 (UniProt Q06787) 0.01
HRC (UniProt P23327) 0.032
GTF2B (UniProt Q00403) -0.04
IFITM3 (UniProt Q01628) 0.034
GINS2 (UniProt Q9Y248) 0.012
H1FX (UniProt Q92522) 0.02
FDFT1 (UniProt P37268) -0.019
GNS (UniProt P15586) 0.002
FIZ1 (UniProt Q96SL8) 0.042
GTF2H3 (UniProt Q13889) 0.087
FYB1 isoform 3 (UniProt O15117) 0.036
GCDH (UniProt Q92947) -0.026
GBA2 (UniProt Q9HCG7) -0.108
HNRNPH2 (UniProt P55795) 0.009
GNL3 (UniProt Q9BVP2) -0.12
HAT1 (UniProt O14929) -0.021
FECH isoform 2 (UniProt P22830) 0.471
HEATR3 (UniProt Q7Z4Q2) 0
GLYR1 (UniProt Q49A26) 0.041
HNRNPH1 (UniProt P31943) 0.108
GNAS (UniProt Q5JWF2) 0.052
GEMIN6 (UniProt Q8WXD5) 0.082
GNG5 (UniProt P63218) 0.062
FKBP7 (UniProt Q9Y680) -0.012
GABARAPL2 (UniProt P60520) -0.032
GAPVD1 isoform 6 (UniProt Q14C86) 0.045
HMG20A (UniProt Q9NP66) -0.049
HBQ1 (UniProt P09105) 0.001
HDAC10 (UniProt Q969S8) 0.058
HDGFL2 (UniProt Q7Z4V5) -0.008
GSTT1 (UniProt P30711) 0.013
IFI30 (UniProt P13284) -0.032
IFT74 (UniProt Q96LB3) 0.021
